Screening data as filed in PubChem BioAssay.
GLP-1R inv ag: GLP-1 receptor (human) inverse agonism. P43220. HEK293 GLP-1R CRE-luciferase, luminescence, 24 h; GLP-1R form is constitutively active. Potency, µM (highest dose often 38.3 µM), without a hit: at the top dose activity change, negative = inhibition, usual class: inhibitors. 410,000 tested, 1.6% active; note: % is set by controls: 0 for no effect and ±100 for the full control effect; nearly all actives have a fitted effect of over 55% in size
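Constitutively active GLP-1R drives a cAMP-responsive luciferase in stably transfected HEK293 cells; test compounds are added after overnight (12 h) attachment and left 24 hr, and signal loss in luminescence marks inhibition.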
Glioma ERSR ind: ER stress response induction in glioma; Potency, µM, inactives show top-dose activation, hits mostly activators; 420,000 tested, 0.02% active; U87-MG GRP78 promoter luciferase reporter, 16 h; note: series mostly up to about 76 µM; % of control where 0% means no effect; nearly all actives have a fitted effect of over 35% in size
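ERSR induction read as luciferase luminescence (Bright-Glo, 10 min at room temperature) in stably transfected human U87-MG glioma cells exposed to compounds for 16 h, using GRP78 as sensor.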
GLP-1R agonist: agonists of human GLP-1 receptor. Potency, µM (series often up to 45.6 µM), without a hit: top-dose activation, usual class: activators. AID 624172. 380,000 tested, 0.007% active. HEK293 GLP-1R CRE-luciferase, luminescence, 4-6 h; cells express a hypersensitive GLP-1R form; note: % of control where 0% means no effect
GLS inh: inhibitors of human glutaminase (GLS); O94925; GLS enzymatic activity, qHTS titration; Potency, µM (highest dose often 45.5 µM), for the others: at the highest dose activity change, negative = inhibition, most hits filed as inhibitors; 410,000 tested, 0.21% active; AID 624170; note: % is set by controls: 0 for no effect and ±100 for the full control effect
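Coupled fluorescence readout: glutamate oxidase/HRP/Amplex Red detect glutamate formed by hKGA from L-glutamine (1 mM solution added). Buffer 45 mM KH2PO4 pH 8.2, 0.02% Tween-20; reads at t0 and 30 min RT.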
ALOX12 inh: inhibitors of human 12S-lipoxygenase ALOX12; AID 1671190; 580,000 tested, 1.1% active; purified 12hLO, xylenol orange hydroperoxide absorbance; Potency, µM (doses to about 108 µM), for inactives: at the top dose activity change, negative = inhibition, most hits filed as inhibitors; note: % is set by controls: 0 for no effect and ±100 for the full control effect
Target sequence (P18054 whole entry, looked up): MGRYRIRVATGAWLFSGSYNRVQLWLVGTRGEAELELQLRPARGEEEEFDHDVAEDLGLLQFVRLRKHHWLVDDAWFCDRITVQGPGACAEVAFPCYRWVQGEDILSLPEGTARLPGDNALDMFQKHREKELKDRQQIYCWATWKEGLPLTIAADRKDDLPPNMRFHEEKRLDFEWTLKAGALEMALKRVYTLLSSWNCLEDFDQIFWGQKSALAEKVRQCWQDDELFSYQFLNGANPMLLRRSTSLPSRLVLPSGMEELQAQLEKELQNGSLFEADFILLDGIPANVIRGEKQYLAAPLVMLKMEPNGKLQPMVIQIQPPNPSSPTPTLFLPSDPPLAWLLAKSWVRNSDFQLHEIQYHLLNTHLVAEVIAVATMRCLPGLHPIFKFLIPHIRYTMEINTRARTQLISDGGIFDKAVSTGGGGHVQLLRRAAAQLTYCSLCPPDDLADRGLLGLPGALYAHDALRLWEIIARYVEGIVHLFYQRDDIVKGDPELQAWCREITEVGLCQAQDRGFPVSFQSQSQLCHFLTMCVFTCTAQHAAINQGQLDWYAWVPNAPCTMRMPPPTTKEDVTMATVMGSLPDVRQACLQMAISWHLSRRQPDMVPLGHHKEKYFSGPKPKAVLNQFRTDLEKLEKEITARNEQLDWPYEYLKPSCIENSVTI
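Purified human 12hLO (150 nM final) in 25 mM Hepes, 0.01% Triton X-100, pH 7.0 was preincubated 15 min at room temperature with compound. Then 40 uM arachidonic acid was added, 30 min. Hydroperoxide was read by Fe-XO absorbance ratio 573/405 nm.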
PTHR1 ag: PTHR1 (human) receptor agonism. Q03431. HEK293 GP2 PTHR1 cells, GloSensor cAMP luminescence, 1 h. Potency, µM (titrated, usually from 115 µM), for the others: at the top dose activation, usual class: activators. 410,000 tested, 0.075% active; note: nearly all actives have a fitted effect of over 55% in size
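HEK-293-derived GP2 cells expressing PTHR1 and a GloSensor cAMP reporter, 3,000/well, plated overnight, given luciferin plus IBMX (each 0.5 mM as added) for 1 h at 37 °C, then compound for 1 h at 37 °C. Luminescence was read after 15 min at room temperature.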
An asterisk follows results filed as active; i = inactive; ? = inconclusive; / = no result given; ! = not active in a repeat; [ ] = another dose, or the depositor's remark. The list is not random: actives were taken first. Their share in the collection is about 2.3%. Calls come from the whole dose curve; as a rule, active = well fitted curve in the direction sought with a large enough effect; inconclusive = small, poorly fitted or top-dose-only effect, or another doubt; inactive = no such curve, though single readings can be large; an effect the other way counts as inactive or inconclusive. Potency is the fitted concentration of half-maximal effect.

SMILES | GLP-1R inv ag | Glioma ERSR ind | GLP-1R agonist | GLS inh | ALOX12 inh | PTHR1 ag
O=C(Cn1cnc2onc(-c3ccc(F)cc3)c2c1=O)Nc1ccc(F)c(Cl)c1 | 1% | -3% | -7% | 2% | -14% | -13%
COc1ccc(-c2oc3ccccc3c(=O)c2OC(C)=O)cc1 | 5%[0.307 µM] | -4% | -12% | -23% | ? | i
Cn1c(-c2ccc(F)cc2)cc2ccccc21 | / | / | / | / | 55% | /
CCC1CCCCN1C(=O)CSc1nc2ccccc2n1CCC#N (configuration not stated) | / | / | / | / | 44% | /
CCOc1ccc(NC(=O)c2nc3ccccc3nc2N(CC)CC)cc1 | / | / | / | / | 0% | /
Cc1cc(=O)n2cn[nH]c2n1 | 2% | -1% | 0% | 0% | -20% | i
Cc1ccc(C(=O)CC2(O)C(=O)N(CCc3ccccc3)c3ccc(Br)cc32)o1 (configuration not stated) | 7.9µM* | -6% | 2% | -1% | ? | i
Cc1ccccc1-n1nnnc1SCC(=O)N(Cc1ccco1)C1=CCCCC1 | / | / | / | / | 8.9µM* | /
Cc1cccc(NC(=S)N(Cc2ccc(Cl)cc2)Cc2ccc(C(=O)O)cc2)c1 | -7% | -1% | 1% | 0% | 0% | -3%
Cc1ccc(C(CNC(=O)Nc2ccc(Cl)cc2)N2CCN(C)CC2)cc1 (configuration not stated) | 8.9µM* | -4% | -6% | 5% | 7% | 2%
CCOc1cc(/C=C\c2nc(O)c([N+](=O)[O-])c(=O)[nH]2)ccc1OC(C)C | 17% | 4% | 8% | 8% | 3% | -5%
Cc1cc(O)c(/C=N/Nc2cccc(Cl)c2)c(=O)o1 | 2.8µM* | 3% | 1% | 9% | ? | -11%
Cc1ccc(-n2ncc3c(Nc4ccc(Oc5ccccc5)cc4)ncnc32)c(C)c1 | 10µM* | -3% | / | -18% | ? | -9%
Cc1ccc(S(=O)(=O)/N=C2\C=C(Nc3ccc(O)cc3)C(=O)c3ccccc32)cc1 | 4.5µM* | -11% | -21% | ? | / | -30%
Cc1cc(C)c(C)c(S(=O)(=O)NCC(=O)NCC2CCCCC2)c1C | 6.3µM* | -4% | 13% | 7% | 10% | -23%
COc1ccc(C2=NN(c3nc(-c4ccccc4)c(CC(=O)O)s3)C(c3ccco3)C2)cc1 (configuration not stated) | -2% | -3% | 3% | 11% | 11µM* | -13%
CCc1ccc(-c2csc(/C(C#N)=C/Nc3ccccc3CC)n2)cc1 | / | / | / | / | -40% | /
Clc1ccc2nc(-c3cccc(Br)c3)cn2c1 | / | / | / | / | 13µM* | /
COc1ccc(CNC(=O)CN(c2ccc(C(C)C)cc2)S(=O)(=O)c2c(C)nn(C)c2C)cc1 | 7% | -4% | / | -1% | -13% | -11%
CC[C@@H]1C(c2ccc(F)cc2)=NN(c2ccc(Br)cc2)[C@H]1C(=O)N1CCOC1=O | 10µM* | -1% | 4% | 2% | -4% | -25%
CC1=C(C(=O)Nc2ccc(C)cn2)C(c2cccc(Oc3ccccc3)c2)C2=C(CCCC2=O)N1 (configuration not stated) | / | / | / | / | -12% | /
Cc1cc(C(=O)Nc2sc3c(c2C#N)CCC3)no1 | ? | 1% | -11% | 26% | ? | -31%
CC(C)C[C@@H](CO)N(Cc1ccccc1)S(=O)(=O)N(Cc1ccccc1)[C@H](CO)CC(C)C | ? | -7% | -3% | 2% | / | -55%
CC1CCC(C(C)C)C(OC(=O)Cn2c(-c3ccc(Cl)cc3)[n+](C)c3ccccc32)C1 (configuration not stated) | 10µM* | -15% | -2% | 4% | 0% | -39%
NC(=S)NN=C(Cc1ccccc1)Cc1ccccc1 | ? | -4% | -2% | 1% | 11µM* | -17%
SMILES | GLP-1R inv ag | Glioma ERSR ind | GLP-1R agonist | GLS inh | ALOX12 inh | PTHR1 ag
O=C(c1ccccc1CCc1ccccc1)N1CCCC1 | ? | 0% | 0% | -5% | -2% | -1%
S=C(NCc1ccccc1)Nc1ccc(Sc2ccc(Br)cc2)cc1 | / | / | / | / | 28µM* | /
Cc1ccc(-n2[nH]c(=O)c(-c3ccccn3)c2C)cc1 | 1µM* | -15% | -4% | 0% | 0% | -35%
COc1cc(/C=C/C(=O)OCC(=O)N2CCCc3ccccc32)ccc1O | -13% | -1% | 4% | 10µM* | 3% | i
CNC(=S)N1N=C(c2ccc(OC)cc2)CC1c1ccc(Cl)cc1Cl (configuration not stated) | ? | -6% | 12% | 3% | -3% | -11%
Fc1cccc(-c2nn[nH]n2)c1 | 1% | 2% | -2% | -1% | 25µM* | -41%[57.5 µM]
Cn1cc(C(=O)NC2CCS(=O)(=O)C2)c2ccccc21 (configuration not stated) | / | / | / | / | 29% | /
Cc1ccccc1Cn1c(=O)c2c(nc3n2CCN3Cc2ccco2)n(C)c1=O | 6% | -3% | -1% | 7.9µM* | 0% | i
Cc1nc2n(c1C(=O)Nc1cc(-c3ccc(F)cc3)[nH]n1)CCC(Nc1ccc(F)cc1)C2 (configuration not stated) | / | / | / | / | 41% | /
CCOc1ccccc1CNC(=O)CCc1cn(C)c2ccccc12 | 7.1µM* | 2% | 9% | 12% | ? | -46%
Cc1ccc(N2C(=O)N(CC(=O)Nc3c(C)cc(C)cc3Cl)C(=O)C2C)cc1 (configuration not stated) | 10µM* | 3% | 16% | -3% | -13% | -29%
O=C1OCCN1C(=O)[C@H]1[C@H](c2ccccc2)C(c2cccc(Cl)c2)=NN1c1ccc(Br)cc1 | 15% | -2% | 2% | 3% | -10% | 2%
Clc1ccc(-c2nc3ccccn3c2CN2CCCCC2)cc1 | 10µM* | -5% | 9% | 8% | -4% | 25%
CCC1CCc2sc(C(=O)N(C)CC(=O)Nc3ccc(OC)cc3)cc2C1 (configuration not stated) | 10µM* | -4% | 14% | 0% | -25% | i
N#CCOc1ccc2c(=O)c(-c3ccccc3)c(C(F)(F)F)oc2c1 | / | / | / | / | -3% | /
COc1ccc(-c2noc(Nc3cc(OC)cc(OC)c3)n2)cc1 | / | / | / | / | 18µM* | /
Cc1cc(N)n(Cc2ccc(Cl)cc2)n1 | 7% | -2% | 1% | 16% | -18% | i
CCN1C(=O)C(CC(=O)Nc2ccc(Br)cc2)N(CCCc2ccccc2)C1=S (configuration not stated) | 2µM* | -13% | -10% | 7% | ? | -36%[57.5 µM]
CN(C)CCCN(C(=O)c1cccc(C(F)(F)F)c1)c1nc2ccc(F)cc2s1 | / | / | / | / | 35µM* | /
CS(=O)(=O)N(CCc1ccccc1)CC(=O)Nc1ccc(OCc2ccccc2)cc1 | 11µM* | -7% | 8% | 8% | 0% | i
CCOC(=O)N1CCN(S(=O)(=O)c2ccc(C(=O)N(CCN(C)C)c3nc4ccc(Cl)cc4s3)cc2)CC1 | 8.9µM* | 11% | -3% | 9% | -25% | -15%
